Compounds with a hit are over-represented: about 3.3% of the library has one in this group of screens.
UBC13 inh: inhibitors of human UBC13 polyubiquitin chain formation; TR-FRET; inhibition, % at 20 µM; actives 0.47% (n = 330,000); in the data active = inhibition above about 45%, passing the limit was not always enough
GRIN3A LBD mod: modulates the human NR3A ligand-binding domain; NR3A LBD differential scanning fluorimetry, Tm shift; 0% = protein alone, 100% = glycine-bound protein; Tm shift relative to glycine control, % at 25 µM; actives 2.5% (n = 340,000); AID 1259313;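 active = melting temperature shift of at least 10% of the positive control shift, at one fixed dose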
HGIII-sPLA2 inh: Inhibits HGIII-sPLA2 liposome hydrolysis, primary screen | Q9NZ20 | QFRET BODIPY PC-A2 liposome hydrolysis, fluorescence | inhibition, % at 12.2 µM | actives 0.56% (n = 370,000) | AID 743126;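 active = inhibition above mean plus 3 SD of compounds lying within the high and low control bounds, cut at about 19% in these data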
Target sequence (Q9NZ20 whole entry, looked up): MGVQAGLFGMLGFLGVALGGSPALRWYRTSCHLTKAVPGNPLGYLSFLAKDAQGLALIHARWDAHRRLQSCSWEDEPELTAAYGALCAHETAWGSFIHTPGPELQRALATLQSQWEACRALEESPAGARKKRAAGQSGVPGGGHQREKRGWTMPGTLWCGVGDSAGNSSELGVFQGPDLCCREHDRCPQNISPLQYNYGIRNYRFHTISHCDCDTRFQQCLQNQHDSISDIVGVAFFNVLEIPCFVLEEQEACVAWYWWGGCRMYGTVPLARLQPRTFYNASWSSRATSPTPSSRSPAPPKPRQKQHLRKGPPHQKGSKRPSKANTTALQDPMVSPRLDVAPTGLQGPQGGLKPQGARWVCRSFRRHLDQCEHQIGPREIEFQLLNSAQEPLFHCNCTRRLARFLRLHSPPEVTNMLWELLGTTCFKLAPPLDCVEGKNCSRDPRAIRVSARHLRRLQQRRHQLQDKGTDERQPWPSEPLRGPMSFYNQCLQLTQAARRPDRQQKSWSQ
SUMO HTRF inh: inhibitors of human SUMOylation (UBC9) | AID 2006 | P63279 | actives 0.36% (n = 290,000) | HTRF SUMOylation assay, SAE1/SAE2 + UBC9, in vitro | inhibition, % at 35 µM; in the data active = inhibition above about 50%, passing the limit was not always enough
Target sequence (P63279 whole entry, looked up): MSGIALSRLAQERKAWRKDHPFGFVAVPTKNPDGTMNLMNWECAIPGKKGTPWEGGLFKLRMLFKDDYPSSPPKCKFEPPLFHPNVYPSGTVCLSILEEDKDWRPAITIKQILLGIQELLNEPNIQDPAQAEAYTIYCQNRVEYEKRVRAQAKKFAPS
Of the large screens only hits and unclear results are named; the others gave an inactive call.

O=C1CSc2ccc(C(=O)N3CCCC(C(=O)N4CCCC4)C3)cc2N1 (configuration not stated)	none (no result: UBC13 inh, GRIN3A LBD mod, SUMO HTRF inh)
Cc1ccc(NC(=O)Nc2ccc(S(N)(=O)=O)cc2)cc1	GRIN3A LBD mod 11
CC(/C=C1\SC(=S)N(NC(=O)c2cccc(O)c2)C1=O)=C\c1ccccc1	GRIN3A LBD mod 22.1
CCOc1cccc(C2c3c(oc4ccccc4c3=O)C(=O)N2c2ccccn2)c1 (configuration not stated)	none (no result: GRIN3A LBD mod)
CCCC1CCC2(CC1)CCC2OC(=S)Nc1ccc(Br)cc1 (configuration not stated)	none (no result: UBC13 inh, GRIN3A LBD mod, SUMO HTRF inh)
O=C(c1cccc(Br)c1)N1CCN(C(=O)N2CCCCC2)CC1	none
COC(=O)[C@]12C[C@H](CC(=O)N3CCC(c4ccccc4)CC3)C(=O)N(Cc3ccc(Cl)cc3Cl)C1=C[C@H](C(C)C)O[C@@H]2C1CC1	none (no result: UBC13 inh, GRIN3A LBD mod, SUMO HTRF inh)
COC(=O)[C@]12C[C@H](CC(=O)N3CCC(c4ccccc4)CC3)C(=O)N(Cc3ccco3)C1=C[C@H](C(C)(C)C)O[C@@H]2C	none (no result: UBC13 inh, GRIN3A LBD mod, SUMO HTRF inh)
CCc1ccc(-n2cc(-c3ccc([N+](=O)[O-])cc3)[nH]c2=S)cc1	none
O=C1NC(=S)S/C1=C\c1cc2ccccc2nc1N1CCCCC1	SUMO HTRF inh 55.2
O=C(C1CCCN1S(=O)(=O)c1ccc(Cl)s1)N1CCc2ccccc2C1 (configuration not stated)	none (no result: UBC13 inh, GRIN3A LBD mod, SUMO HTRF inh)
Cc1cc(C)c(S(=O)(=O)/N=C2\C=CC(=O)C(Cl)=C2)c(C)c1	GRIN3A LBD mod 12 (no result: HGIII-sPLA2 inh)
O=C(Nc1ccc(Cl)cc1Cl)c1cccc(N2C(=O)C=CC2=O)c1	HGIII-sPLA2 inh 22.7 (no result: SUMO HTRF inh)
CCOC(=O)C(C)On1c(-c2cccc(Cl)c2)nc2ccc([N+](=O)[O-])cc21 (configuration not stated)	GRIN3A LBD mod 10
CC(=O)Nc1cccc(NC(=O)c2cccc(Cl)c2)c1	none (no result: UBC13 inh, GRIN3A LBD mod, SUMO HTRF inh)
CCCc1cc(=O)[nH]c(Nc2ccc(O)cc2)n1	GRIN3A LBD mod 10
CC1(C)Cc2c(cnn2-c2ccccc2)C(NC(=O)CCc2ccc(=O)[nH]n2)C1 (configuration not stated)	GRIN3A LBD mod 13
COC(=O)[C@]12C[C@H](CC(=O)NCCCN3CCCC3=O)C(=O)N(Cc3cccc4ccccc34)C1=C[C@H](COCc1ccccc1)O[C@@H]2C	none (no result: UBC13 inh, GRIN3A LBD mod, SUMO HTRF inh)
O=C(NC1CCCCN(Cc2cccc(C(F)(F)F)c2)C1=O)c1cccc([N+](=O)[O-])c1 (configuration not stated)	none (no result: UBC13 inh, GRIN3A LBD mod, SUMO HTRF inh)
Oc1ccc(N=Nc2n[nH]c(-c3ccccc3)n2)cc1	GRIN3A LBD mod 10
CC(=O)CC[C@@H]1CC[C@]2(CCCN(C(=O)C3CCCCC3)C2)O1	none (no result: UBC13 inh, GRIN3A LBD mod, SUMO HTRF inh)
C[C@H](O)[C@@H]1CN2CCc3c([nH]c4cccc(-c5ccccc5)c34)[C@@H]2C[C@@H]1N(C)CC1CCCCC1	none (no result: UBC13 inh, GRIN3A LBD mod, SUMO HTRF inh)
O=S1(=O)c2c(Oc3cccc4ccccc34)cccc2OC(COCc2ccccc2)CN1C1CCCC1 (configuration not stated)	GRIN3A LBD mod 18 (no result: UBC13 inh, SUMO HTRF inh)
COc1ccc(-n2c(Cc3cccs3)nnc2SCC(=O)Nc2ccc(OCc3ccccc3)cc2)cc1	none (no result: UBC13 inh, GRIN3A LBD mod, SUMO HTRF inh)
COc1ccc(OCCOC(=O)Nc2ccccc2)cc1	GRIN3A LBD mod 33.2
O=C(CSc1nnc(-c2ccccc2)n1-c1ccccc1)NN=Cc1ccc(-c2ccccc2)cc1	none (no result: UBC13 inh, GRIN3A LBD mod, SUMO HTRF inh)
COc1cc(OC)c(NC(=S)Nc2cc(Cl)cc(Cl)c2)cc1Cl	GRIN3A LBD mod 27
COCCCNC(=O)CSc1nnc(-c2cccnc2)n1C1CCCCC1	none (no result: UBC13 inh, GRIN3A LBD mod, SUMO HTRF inh)
COC(=O)C1CN(CC(C)C)CCS(=O)(=O)N1Cc1cccc(Cl)c1 (configuration not stated)	none (no result: UBC13 inh, GRIN3A LBD mod, SUMO HTRF inh)
CC(=O)c1cccc(NC(=O)NCc2ccc3c(c2)OCO3)c1	none
C=CCN=C1NC(c2ccc(F)cc2)C(C(=O)OC)=C(C)N1Cc1ccccc1C(F)(F)F (configuration not stated)	none (no result: UBC13 inh, GRIN3A LBD mod, SUMO HTRF inh)
Cc1cc(NC(=O)CSc2c(C)[nH]c3ccccc23)no1	none
CCOC(=O)COc1ccc(S(=O)(=O)Nc2ccc3c(c2)OCO3)cc1	GRIN3A LBD mod 14
Cc1ccccc1N1CCN(C2CCCN(C(=O)c3ccc(Cl)s3)C2)CC1 (configuration not stated)	GRIN3A LBD mod 11
Cc1cccc(S(=O)(=O)Nc2ccc(-c3nc4ccc(C)cc4s3)cc2)c1	none
O=C(NNC(=O)c1cccs1)c1ccc(Br)o1	none (no result: UBC13 inh)
O=C(Nc1ccc(F)cc1)Nc1nnc(-c2ccncc2)s1	none
Cc1ccccc1OCCC(=O)OCC(=O)N1CCN(S(=O)(=O)c2ccc(Cl)cc2)CC1	GRIN3A LBD mod 10.8 (no result: SUMO HTRF inh)
Cn1c(=O)[nH]c(=O)c2c1nc(SCCN1CCCCC1)n2Cc1ccccc1	GRIN3A LBD mod 11.7
C/C(=N\NC(=O)CCc1c[nH]c2ccccc12)c1ccc([N+](=O)[O-])cc1	GRIN3A LBD mod 22
Cc1onc(-c2ccccc2)c1C(=O)Nc1sc2c(c1C#N)CCC(C)C2 (configuration not stated)	none
CN(CCC#N)C(=O)COC(=O)c1c2c(nc3ccccc13)/C(=C/c1ccco1)CC2	SUMO HTRF inh 53 (no result: UBC13 inh)
Cc1cc(NC(=O)c2sc(Nc3ccc(F)c(Cl)c3)nc2N)no1	GRIN3A LBD mod 23
COc1ccc(C)cc1NC(=O)C(Sc1nnc(Nc2cc(C)ccc2OC)s1)c1ccccc1 (configuration not stated)	none
Cn1c(=O)n(C)c2cc(/C=N/NC(=O)c3ccc(Cl)cc3)ccc21	none
Cc1ccccc1CN(C)CC(=O)Nc1ccccc1-c1ccccc1	GRIN3A LBD mod 23
CN1C(=O)C[C@@](C#N)(C(=O)Nc2nc3ccc(F)cc3s2)[C@H]1c1ccccc1	none (no result: UBC13 inh, GRIN3A LBD mod, SUMO HTRF inh)
CN(CCO)c1ccc2c(c1)Oc1ccccc1CN(Cc1cn(Cc3ccc(C(F)(F)F)cc3)nn1)S2(=O)=O	none (no result: UBC13 inh, GRIN3A LBD mod, SUMO HTRF inh)
Cc1cc(F)ccc1S(=O)(=O)N1CCCOC1CNC(=O)C(=O)NCc1ccc2c(c1)OCO2 (configuration not stated)	none
O=C(c1cnccn1)N1CCCC(N2CCN(c3cccc(Cl)c3)CC2)C1 (configuration not stated)	none
O=C(CN(Cc1ccccc1)S(=O)(=O)c1ccccc1)N/N=C/c1ccc([N+](=O)[O-])cc1	GRIN3A LBD mod 10.0
CC(C)(C)c1ccc(C(=O)Nc2ccc(S(N)(=O)=O)cc2)cc1	none (no result: GRIN3A LBD mod)
O=C(Nc1ccccc1)c1cc2ccccc2c(=O)s1	none
COc1ccccc1Cn1c(/C=C/c2ccccc2)nc2ccccc21	GRIN3A LBD mod 11
CN=Cc1nc(-c2ccccc2)oc1O	none
N#Cc1cc(Oc2ccc3ccccc3c2)c(-n2nnc3ccccc32)cc1C#N	GRIN3A LBD mod 13
CC(C)(CCC(=S)N1CCOCC1)c1ccccc1	GRIN3A LBD mod 11.2 (no result: UBC13 inh, SUMO HTRF inh)
CCCCNC(=O)C[C@H]1C[C@@]2(C(=O)OCC)CCCC3=C2N(CCC3)C1=O	none (no result: UBC13 inh, GRIN3A LBD mod, SUMO HTRF inh)
COc1ccc2nc(NC(=O)CSc3nc4ccccc4o3)sc2c1	GRIN3A LBD mod 15
CCN1Cc2nnn(CC3CCCCC3)c2-c2ccccc2S1(=O)=O	none (no result: UBC13 inh, GRIN3A LBD mod, SUMO HTRF inh)
CCOC(=O)[C@]12CCCCC/C=C\1N(CCc1ccc(Cl)cc1)C(=O)[C@H]2CC(=O)NCc1ccccc1	none (no result: UBC13 inh, GRIN3A LBD mod, SUMO HTRF inh)
[NH-]c1ncnc2c1N=C[N+]2=CC=CCO	GRIN3A LBD mod 13.5 (no result: UBC13 inh)
